Assay outcomes deposited in PubChem BioAssay by National Center for Advancing Translational Sciences (NCATS).
Shown are actives, neighbours in structure and some others; about 1.4% of the full set was active somewhere.
IL2 activator: activates IL-2 in a cell-based reporter assay; AID 652025; IL-2 activation reporter assay, cell-based qHTS; stimulated with anti-CD3/CD4/CD28 beads; in transgenic mouse T cells; actives 0.065% (n = 360,000); activation, % (series mostly up to about 46 µM); in the data active = activation above about 50%; inconclusive = mostly about 30% to 49%
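Quantitative HTS in unstimulated transgenic mouse T cells, with memory T cells as non-tolerant control and PMA/ionomycin as tolerance-bypass control. Compound pretreatment lasted 60 minutes before 18 h bead stimulation; EGFP/DsRed fluorescence read.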
BRCA1 expr up: activators of BRCA1 expression | actives 1.1% (n = 380,000) | MCF7-BRCA1-FFLuc reporter, luminescence, 48 h; response scale: scaled: vehicle 0%, 10 µM genistein 100% | Potency, µM (titrated, usually from 46.1 µM), usual class: activators; note: nearly all actives have a fitted effect of over 80% in size
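MCF7-BRCA1-FFLuc, 2000 cells/well; 2 h attach, 37 °C/5% CO2; compound 48 h; luciferase substrate 15 min; luminescence end-point. Norm. to genistein 10 microM max activation and DMSO; concentration-response curves fitted.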
TCR act: T cell receptor activation; primary human leukocytes, anti-CD3, IL-2 HTRF, 48 h; Potency, µM (highest dose often 9.22 µM), most hits filed as activators; 330,000 tested, under 10 active; AID 504894
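TCR engagement came from a-CD3 beads alone, with compounds added to primary human leukocytes for 48 hr. Secreted IL-2 bridged europium cryptate- and d2-labelled anti-IL-2 antibodies, giving FRET emission at 665nm after 320nm excitation.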
p53 reactivation: restores transcriptional activity of mutant p53; Potency, µM (doses to about 92.2 µM), most hits filed as activators; H1299 p53-A138V BP100-luciferase reporter, luminescence, 24 h; actives 0.063% (n = 320,000); note: nearly all actives have a fitted effect of over 45% in size
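H1299 (p53-null), stable ts p53-A138V + BP100-Luc; 1000 cells/well, Opti-MEM/10% FBS; cpd 4 pt, 1:5; 24 h, 37 deg C, 5% CO2; detection reagent 10 min RT; luminescence.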
uPA surface inh: blocks generation of uPA at the cell surface | cell surface uPA generation assay, qHTS | AID 540303 | actives 0.31% (n = 330,000) | Potency, µM (series often up to 38.3 µM), hits mostly inhibitors; active = well fitted inhibition curve with a large enough effect; inconclusive = small, poorly fitted or top-dose-only effect; inactive = no such curve, though single readings can be large or run the other way; tested in mouse RAW 264.7 cells; note: nearly all actives have a fitted effect of over 55% in size
Numbers stand for hits; 0 = inactive; ? = inconclusive; - = not tested or not shown. Unless noted, calls come from the whole dose curve; as a rule, active = well fitted curve in the direction sought with a large enough effect; inconclusive = small, poorly fitted or top-dose-only effect, or another doubt; inactive = no such curve, though single readings can be large; an effect the other way counts as inactive or inconclusive.

SMILES	IL2 activator	BRCA1 expr up	TCR act	p53 reactivation	uPA surface inh
Cn1c(CC(=O)Nc2ccccc2)cc2ccccc21	0	0	0	-	4.47µM
Cc1cccnc1NC(=O)NC(=O)c1ccc(C(C)(C)C)s1	0	6.3µM	0	0	0
Nc1c(C(=O)Nc2ccc(OC(F)(F)F)cc2)nnn1Cc1ccccc1	-	0	-	-	-
Cc1cccc(NC(=O)NCc2ccc3[nH]c(C)cc3c2)c1	0	0	0	0	0
CCc1ccc(N2C(=O)CS(=O)(=O)C23C(=O)N(Cc2ccccc2)c2ccccc23)cc1 (centres undefined)	-	0	-	-	-
CCCc1nnc(NC(=S)Nc2ccccc2)s1	0	2.2µM	-	0	0
CCCCCCCC/C=C\CCCCCCCC(=O)NCCc1ccc(O)c(O)c1	0	0	0	0	3.16µM
O=C(c1ccc(F)cc1)c1ccc(N2CCCCC2)cc1	0	5.01µM	0	?	0
Cc1cc2nc(-c3ccc(SCC(=O)Nc4ccc(S(=O)(=O)NC5CC5)cc4)nc3)[nH]c2cc1C	0	?	0	2.82µM	0
CCC(C)OC(=O)c1[nH]c2c(c1C)C(=O)CC(c1ccc(N(C)C)cc1)C2 (centres undefined)	0	0	0	?	10µM
COc1cccc(CNC(=O)c2ccc(NC(=O)N3CCCCc4ccccc43)cc2)c1OC	-	0	-	-	-
COc1ccc(CCNc2ncccc2C#N)cc1OC	0	3.98µM	0	?	0
COc1ccccc1/C=N/Nc1nncc2ccccc12	0	10µM	0	?	0
CC(=O)n1c(C=Nc2ccc(Cl)cc2)c(O)c2ccccc21	83.7	0	0	0	0
c1ccc(CCNc2ncnc3c2cnn3-c2ccccc2)cc1	0	4.5µM	0	?	0
CCOC(=O)c1ccc2nc3c(cc2c1)CCS3	0	10µM	0	?	-
COc1cc(/C=C2\CC/C(=C\c3ccc(OCCO)c(OC)c3)C2=O)ccc1OCCO	162.9	0	0	0	0
O=C(c1ccc2c(=O)n(CCc3ccccc3)c(=O)[nH]c2c1)N1CCN(C(=O)c2ccco2)CC1	-	0	-	-	-
CC[C@H](C)C(=O)O[C@H]1CCC=C2C=C[C@H](C)[C@H](CC[C@@H]3C[C@@H](O)CC(=O)O3)[C@H]21	0	0	0	0	1.26µM
Cc1ccccc1NC(=O)CSc1nccn1C	-	0	-	-	-
CCCC1CCc2c(sc(NC(=O)c3cccs3)c2C(N)=O)C1 (centres undefined)	0	11.2µM	0	0	0
Cc1cccc(C(=O)OCC(=O)N2CCCCCC2)c1C	0	5.62µM	0	?	0
COC(=O)Cn1c(C)nc2c(sc3nc(C)cc(C)c32)c1=O	0	6.31µM	0	0	0
CCOC(=O)CC(=O)CSc1ncnc2c1cnn2-c1ccccc1	0	6.3µM	0	0	0
O=C(CCN1C(=O)/C(=C\C=C\c2ccccc2)SC1=S)Nc1cccc(C(=O)O)c1	0	6.31µM	0	0	?
SMILES	IL2 activator	BRCA1 expr up	TCR act	p53 reactivation	uPA surface inh
Cc1cc(/C=C2/NC(=O)N(c3ccccc3)C2=O)c(C)n1-c1cccnc1	0	1.3µM	0	?	0
CC(C)C(NC(=O)C1CCCCC1)C(=O)Nc1ccncc1 (centres undefined)	0	0	0	0	0
CSc1c(CC(=O)Nc2ccccc2)n(C)c2ccccc12	0	0	-	-	?
Cc1nnc(SCc2cccc3ccccc23)s1	0	1.26µM	0	0	0
COc1ccc2[nH]cc(CCN=C(NC(=O)c3ccccc3F)Nc3nc(C)cc(C)n3)c2c1	-	0	-	-	-
COc1ccc(C(=O)Nc2cccc(C(=O)NCc3ccccc3)c2)cc1	0	0	0	0	0
CCOc1ccccc1N1CCN(C(=O)c2cc3ccccc3cc2OC)CC1	0	0	0	0	3.55µM
Cc1cc(NC(=O)NC(=O)c2ccccc2)no1	0	5.01µM	0	0	0
O=C(CSc1nnnn1Cc1ccccc1)c1ccc(F)cc1	0	?	0	0	0
Nc1nc(-c2ccc3c(c2)OCCO3)cs1	0	0	0	0	0
COc1cccc(C(=O)NCCSc2ccc(C)cc2)c1	0	0	0	0	0
CCOC(=O)c1ccc(CNCc2ccccc2)cc1	0	11.2µM	0	?	0
CC(=O)C(/C=N/c1cc(-c2ccc(C)cc2)nn1-c1ccccc1)=C(\C)O	0	4µM	0	?	0
CCOc1ccc2c(c1)C(C)=CC(C)(C)N2S(=O)(=O)c1ccc(NC(C)=O)cc1	0	0	-	?	?
COc1ccc(-c2cc3nc(C)n(N)c(=O)c3s2)cc1	0	?	0	0	0.708µM
CC(=O)NC(c1ccco1)c1cc(F)c2cccnc2c1O (centres undefined)	0	0	0	0	?
S=C(Nc1ccccn1)c1ccccn1	0	7.08µM	0	?	0
